Only a selection was taken, and hits are over-represented in it overall.
Pf Dd2 growth: blocks in vitro growth of P. falciparum Dd2 | P. falciparum Dd2 growth, SYBR Green, 72 h | Potency, µM (titrated, usually from 28.9 µM), actives largely listed as inhibitors | 120,000 compounds, 4.3% hits | AID 1347417; active = well fitted inhibition curve with a large enough effect; also: nearly all actives have a fitted effect of over 65% in size
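Readout: SYBR Green fluorescence, 485 nm excitation, 535 nm emission, after ~16 h lysis at 37C. Before that, Dd2-infected red cells (2.5% hematocrit) grew 72 h with compound, 29 uM top final concentration.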
A number is an active result; n = inactive.

SMILES | Pf Dd2 growth
O=C(Nc1nc2c(s1)CCC2)C1CC(=O)N(c2n[nH]c3ccccc23)C1 (centres undefined) | n
COc1ccc(-c2ccc(C(=O)N3Cc4[nH]cnc4CC3C(=O)O)o2)cc1 (centres undefined) | n
CS(=O)(=O)c1ccc(-c2cnc([C@@H]3COCCN3C3CCOCC3)[nH]2)cc1 | n
Cc1cc(=O)n(CC(=O)Nc2cc(Cl)ccc2C)c(N2CCC(C)CC2)n1 | n
CN(C)c1ccc(-c2nc3ccc(Cl)cn3c2Nc2ccc3c(c2)OCCO3)cc1 | n
COc1ccc(-c2nc3c(c(=O)[nH]2)CCN(S(=O)(=O)C2CC2)C3)cc1 | n
O=C(O)C1CNCCN(CCOCc2ccccc2)C1 (centres undefined) | n
COc1cccc(-c2ccc(NC(=O)C3CCCN3C(=O)Cn3cccn3)cc2)c1 (centres undefined) | n
COc1cc2c(cc1OC)C(C[C@H]1CN(S(=O)(=O)c3ccc(C#N)cc3)CC[C@H]1CC(=O)O)=NCC2 | n
Cn1ncc(N2CCOC(CCNC3CCC4(CCNCC4)CC3)C2)cc1=O (centres undefined) | n
CC(=O)N1CC(n2cc(C(=O)NCC3CC3)nn2)C1 | n
Cc1sc(-n2cccc2)c(C(C)NC(=O)Nc2ccccc2Cl)c1C (centres undefined) | 5.6µM
CCN(CC)CCNC(=O)c1c(OCCOC)cc(=O)n2c1CCOCC2 | n
O=C1c2cnc(-c3ccc(F)cc3)nc2OCCN1Cc1ccc(F)cc1F | n
COc1ccc(CNC(=O)C(C)Sc2nc(-c3ccccc3)cc(C(F)(F)F)n2)cc1 (centres undefined) | n
O=C(c1ccn[nH]1)N1C[C@@H](COc2cccnc2)[C@H](c2ccncc2)C1 | n
CC(C)CC(=O)N[C@H](C)c1onc(-c2ccc(F)cc2)c1C(=O)O | n
COc1ccc2[nH]c(=O)c(CCC(=O)N(C)CCc3ccccc3)cc2c1 | n
O=C(NCc1cc(-c2ccccn2)no1)[C@H]1CNC[C@@H](C(=O)N2CCOCC2)C1 | n
CCn1c(=N)n(CCOc2ccc(Br)cc2)c2ccccc21 | 5µM
O=C(c1ccc2c(c1)N(Cc1ccccc1F)C(=O)c1ccccc1S2=O)N1CCN(c2ccccc2)CC1 (centres undefined) | n
CCCCc1ncc(CN2CCCC(c3cccc(C(=O)O)c3)C2)[nH]1 (centres undefined) | n
Cc1ccc(NC(=O)C2CCCN(S(=O)(=O)c3cccc4cccnc34)C2)cc1Cl (centres undefined) | n
CCOC(=O)c1c(C)[nH]c(C)c1S(=O)(=O)N1CCCC(C(=O)N2CCN(c3cccc(C)c3C)CC2)C1 (centres undefined) | 0.56µM
CC(C)C(=O)N1CCN(c2nc3c(s2)CC(C(=O)Nc2ccc(Cl)cc2)CC3)CC1 (centres undefined) | n
SMILES | Pf Dd2 growth
CN(Cc1nccn1Cc1ccccc1)C(=O)c1cccc(-n2cnnc2)c1 | n
Cc1ncsc1CCC(=O)N[C@@H]1CCOC[C@H]1OCC(=O)O | n
COCC(=O)NC[C@H]1COCc2nc3cc(C(=O)OC)ccc3n21 | n
Cc1cc(C)n(Cc2ccc(C(=O)N3CCCCCCNC(=O)CC3)o2)n1 | n
O=C1CC(c2ccccc2)N(C(=O)CNC(=O)c2ccccn2)CCCCCCN1 (centres undefined) | n
Cc1nc(SCC(=O)Nc2ccc(C)c(Cl)c2)cc(-c2ccccc2)n1 | n
O=C1NCc2ccccc2CC12CCCCN2Cc1ccc(O)cc1 (centres undefined) | n
COc1ccc(N2CCN(C(=O)CCc3conc3-c3ccc(F)cc3)CC2)cc1 | n
COCCOc1cc(C)c2c(c1C)C[C@H](C(C)C(=O)N1CCSCC1)CC2 (some centres undefined) | 10µM
Fc1cccc(-c2cc3c(cn2)CN(Cc2ccncc2)CCN3)c1 | n
CCC(=O)N1CCc2c(C(=O)N3CCN(c4ccccc4Cl)CC3)cccc21 | n
Cn1cc(CNC(=O)c2coc(CN3CCN(C/C=C/c4ccccc4)CC3)n2)cn1 | n
COc1cccc(OCc2nc(C(=O)N3CCC4(CC3)CNC(=O)O4)co2)c1 | n
O=C(NCCSc1c(-c2ccc(Cl)cc2)[nH]c2ccccc12)c1ccc(S(=O)(=O)N2CCOCC2)cc1 | 8.9µM
CCOC(=O)c1cc(-c2ccccc2)n(CC(=O)Nc2cc(Cl)c(OC)cc2OC)c1C | n
COc1ccc(-c2cc3ccc(O)c(CN4CCOCC4)c3oc2=O)cc1OC | 10µM
c1cncc(CN2CC[C@H](c3nc4ccccc4[nH]3)C2)c1 | n
CCC(C(=O)N1CCN(c2cc(C(F)(F)F)ncn2)CC1)c1ccccc1 (centres undefined) | n
COc1ccc2nc3n(c2c1)[C@@H](CNC1CCOCC1)COC3 | n
